In all, about 310,000 compounds went through this assay and about 11,000 (3.5%) were called active. Roughly 4% stayed inconclusive and do not appear here. Calls come from the whole dose curve; as a rule, active = well fitted inhibition curve with a large enough effect; inconclusive = small, poorly fitted or top-dose-only effect, or another doubt; inactive = no such curve, though single readings can be large or run the other way. What follows is part of a selection rich in actives, with near analogues and random picks from the rest.
Potency is the fitted concentration of half-maximal effect.

The target in this experiment is 4'-phosphopantetheinyl transferase ffp (Bacillus subtilis) (UniProt Q9F4F7). Nature of the experiment: qHTS Assay for Inhibitors of Bacillus subtilis Sfp phosphopantetheinyl transferase (PPTase).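 For largest response in the series, negative = inhibition: 0% = enzyme reaction without inhibitor and -100% = no enzyme wells.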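 Note: the enzyme is Sfp with the accession as filed and its product quenches rhodamine fluorescence.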 The conditions noted are these: Biochemical Sfp PPTase activity. The procedure, abridged: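 Fluorescence-quenching assay with 15 nM Sfp, 5 uM rhodamine-CoA and 12.5 uM BHQ-2-labelled ybbR peptide in pH 7.6 Hepes/MgCl2 buffer. Enzyme was pre-incubated with compound for 15 min at room temperature. Rate was taken from the 30-min fluorescence change (525/598 nm).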
For orientation: In qHTS, concentration-response curves come from the screen itself.
On to `COCCNC(=O)c1ccc(Cn2c(SCC(=O)NCC3CCCO3)nc3ccc(Br)cc3c2=O)cc1` (stereo unspecified), for which the largest response in the series, negative = inhibition is -12.8% (inactive).

For the molecule `Cn1c(=O)c2c(nc(NCc3ccccc3)n2CC(N)=O)n(C)c1=O`, the largest response in the series, negative = inhibition is 10.1% (inactive). The same measure, in the same setting: the value for `CCOc1cccc(-c2nnc(SCC(=O)NC3CC3)n2C)c1` was 3.79% (inactive). Take `c1ccc2c(C[n+]3csc4ccccc43)cccc2c1`: the Potency is 44.7 µM (active). As for `Cc1ccc(SC(CC(=O)c2ccc(C(C)(C)C)cc2)C(=O)O)cc1` (stereo unspecified), the Potency was 28.2 µM (active). Take `CCCc1nnc(NC(=O)CN2C(=O)c3ccccc3S2(=O)=O)s1`: the Potency was 22.4 µM (active). Take `CC(=O)c1cc(C#N)c(N2CCCCC2)nc1C`: the largest response in the series, negative = inhibition is 10.1% (inactive). The same measure, in the same setting: the value for `COc1cc(/C=N/N2CCN(c3ccccc3)CC2)ccc1OC(C)=O` was 16.9% (inactive). As for `CCOc1ccc2nc(NCCNS(=O)(=O)c3ccccc3)c(C#N)cc2c1`, the Potency is 79.4 µM (active). On the same count and under the same terms, the value for `Cc1nc(N2CCOCC2)sc1C(=O)NN` was 56.2 µM (active).

`Fc1ccc(Nc2nnns2)cc1`: the Potency was 8.91 µM (active).

Consider `COc1cccc(NC(=S)NCc2ccco2)c1`, for which the largest response in the series, negative = inhibition is 16.1% (inactive). Same read-out and setting: the value for `O=C(COc1ccccc1Cl)N1CCCCCCC1` was 23.9% (inactive). Still for that read-out and setting: the value for `CC[C@]1([C@H]2O[C@@H]([C@@H]3O[C@](O)(CO)[C@@H](C)C[C@H]3C)C[C@H]2C)CC[C@@H]([C@]2(C)CC[C@@]3(C[C@@H](O)[C@@H](C)[C@@H]([C@H](C)[C@H](OC)[C@H](C)C(=O)O)O3)O2)O1` was 15.5% (inactive).

`COc1ccc(C(=O)Nc2ccc(NC(=O)C(C)C)nc2)cc1`: the largest response in the series, negative = inhibition is 27.7% (inactive). On the same count and under the same terms, the result for `O=C(NCc1ccccn1)[C@]1(C(F)(F)F)C[C@H](CCc2ccccc2)CCCO1` reads -24.4% (inactive); that for `Cc1ccc2c(c1)N(CC(=O)NCC1CCCO1)C(=O)CO2` (stereo unspecified), 20.7% (inactive); that for `O=S(=O)(NC1CC1)c1ccc(Cl)cc1`, 10.7% (inactive). Same read-out and setting: the value for `O=C(COc1ccc(S(=O)(=O)Nc2cccc(C(F)(F)F)c2)cc1)N1CCOCC1` was 9.23% (inactive); that for `Cc1nnc(SCC(=O)Nc2cccc(N)c2)n1-c1ccccc1` was 20% (inactive).

With `CC(C)(C)C(=O)/C(C#N)=C/c1ccc(O)cc1`, the largest response in the series, negative = inhibition was 8.9% (inactive). As for `COc1cccc(NC(=O)C2C(c3ccccc3)C2(Cl)Cl)c1` (stereo unspecified), the largest response in the series, negative = inhibition was 11.1% (inactive).

As to `Cc1nc([N+](=O)[O-])nn1C12CC3CC(CC(Br)(C3)C1)C2`, the Potency is 15.8 µM (active). Take `Cc1nc2ccc(NC(=S)N3CCC(C)CC3)cc2nc1C`: the largest response in the series, negative = inhibition was 15.4% (inactive).

For the molecule `C=CCn1cnc2scc(-c3ccccc3)c2c1=O`, the largest response in the series, negative = inhibition is 10.8% (inactive). For the molecule `CCCC(=O)n1nc(-c2ccccc2)nc1N`, the largest response in the series, negative = inhibition is -3.09% (inactive). On the same count and under the same terms, the value for `O=C(Nc1ccccc1)c1ccco1` was 19.8% (inactive); that for `Cc1ccc(C(=O)NCC(=O)OCC(=O)NC2CCCCCCC2)cc1` was 15.7% (inactive).

On to `O=C(CN1C(=O)S/C(=C\c2ccccc2F)C1=O)NCCCn1ccnc1`, for which the largest response in the series, negative = inhibition is 16.3% (inactive). In the case of `COc1ccccc1N1CCN(C(=O)c2ccc(NC3=NC4CS(=O)(=O)CC4S3)cc2)CC1` (stereo unspecified), the largest response in the series, negative = inhibition was 11.2% (inactive). `CCOC(=O)C1CCCN(S(=O)(=O)c2ccc(-n3cnnn3)c(C)c2)C1` (stereo unspecified): the largest response in the series, negative = inhibition is 13.1% (inactive). Take `CN1C2CCC1CC(NC(=O)c1ccc([N+](=O)[O-])cc1)C2` (stereo unspecified): the largest response in the series, negative = inhibition is 9.32% (inactive). On the same count and under the same terms, the value for `Cc1ccc(C(=O)NCCc2nnc(SCC(=O)Nc3cccc(C(=O)O)c3)n2C)cc1` was 10.4% (inactive). Turning to `O=C(c1cc(COc2ccc(F)cc2F)on1)N1CCOCC1`, the largest response in the series, negative = inhibition was 2.39% (inactive).

On to `COc1ccc(N2CCN(Cc3nnc(-c4ccccc4)o3)CC2)cc1`, for which the largest response in the series, negative = inhibition was 2.63% (inactive).

With `CC1=C(C(=O)NC2CC(C)(C)Cc3c2cnn3-c2ccc(C)cc2)OCCO1` (stereo unspecified), the largest response in the series, negative = inhibition was 15.5% (inactive). Still for that read-out and setting: the value for `COc1cc(CNC2CCCC2)c(Br)cc1OCc1ccccc1` was 9.9% (inactive).

Take `CCCCCCCCCCOC(=O)Cn1c(COc2ccc(C)cc2)[n+](C)c2ccccc21`: the Potency is 31.6 µM (active). Take `CCOC(=O)c1[nH]c2c(c1-c1ccccc1)C(=O)CC(c1ccc(Cl)cc1)C2` (stereo unspecified): the largest response in the series, negative = inhibition is 5.24% (inactive). Turning to `CC(C)(C)C1C/C(=C/c2ccco2)C(=O)/C(=C/c2ccco2)C1` (stereo unspecified), the Potency is 20 µM (active). As to `COc1cccc(CNC(=O)CCCC(=O)Nc2cccc([N+](=O)[O-])c2)c1`, the largest response in the series, negative = inhibition is 4.84% (inactive).

As for `O=S(=O)(c1ccc(NC(=S)NN=C(C2CC2)C2CC2)cc1)N1CCOCC1`, the Potency is 44.7 µM (active). Take `Cc1ccc(OCCOc2cccc(/C=N/NC(N)=O)c2)cc1`: the largest response in the series, negative = inhibition was 9.7% (inactive). Still for that read-out and setting: the result for `Cc1ccccc1C(=O)N1CCN(c2ccc(NC(=O)c3cccs3)cc2)CC1` reads 13.1% (inactive).

On to `CCC(c1nnnn1Cc1ccco1)N(CCc1ccccc1)Cc1cc2ccc(OC)cc2[nH]c1=O` (stereo unspecified), for which the largest response in the series, negative = inhibition is -15.9% (inactive). Same read-out and setting: the value for `COc1cc(C(C(=O)NC2CCCC2)N(C(=O)c2ccco2)c2ccccc2C(C)=O)cc(OC)c1OC` (stereo unspecified) was 9.66% (inactive).

Source of the values: PubChem BioAssay AID1490 (National Center for Advancing Translational Sciences (NCATS), 2009).
